CHX counter – counter-screen for Shiga toxin inhibitors: cycloheximide protein synthesis inhibition | max response, % | cell reporter, cycloheximide protein synthesis inhibition counterscreen | 300,000 compounds, 12% hits | AID 2314; in the data active = max response mostly above about 13%, no sharp cut-off; inactive = mostly below about 14%; note: read at 38.3 µM for the half of the compounds with a filed dose
Shiga inhibitor – blocks Shiga toxin action in Vero cells; AID 2315; inhibition, % at 38.7 µM; 290,000 compounds, 9.2% hits; Vero cells, Shiga toxin protein synthesis inhibition reporter; in the data active = inhibition mostly above about 28%, no sharp cut-off; inactive = mostly below about 43%
AmpC detergent – AmpC beta-lactamase inhibition with detergent present | P00811 | AmpC hydrolysis of nitrocefin, absorbance 480 nm, 0.01% Triton | Potency, µM (top dose mostly 114 µM), hits mostly inhibitors | 370,000 compounds, 0.041% hits; note: nearly all actives have a fitted effect of over 25% in size
Target sequence (P00811 whole entry, looked up): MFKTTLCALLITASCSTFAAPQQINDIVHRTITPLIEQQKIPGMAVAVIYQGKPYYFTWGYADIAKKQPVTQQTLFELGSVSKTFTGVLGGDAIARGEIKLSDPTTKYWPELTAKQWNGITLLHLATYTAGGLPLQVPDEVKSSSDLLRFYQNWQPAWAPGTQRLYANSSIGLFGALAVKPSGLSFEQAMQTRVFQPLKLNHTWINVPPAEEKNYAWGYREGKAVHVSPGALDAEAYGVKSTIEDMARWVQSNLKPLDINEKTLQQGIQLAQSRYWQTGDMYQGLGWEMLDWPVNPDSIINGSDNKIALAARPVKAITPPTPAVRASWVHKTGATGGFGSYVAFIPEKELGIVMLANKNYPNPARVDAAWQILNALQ
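20 mM phosphate pH 7.0 + 0.01% (detergent screen) or 0.0001% Triton X-100; 5.3 nM AmpC reagent; cpd preinc 15 min RT; nitrocefin (800 uM stock) to start; A480 q20 s × 4 min; Activity was normalised to no-enzyme and no-compound control wells.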
AMA1-RON2 inh – disrupts binding of P. falciparum AMA1 to RON2; AlphaScreen AMA1-biotinylated RON2 peptide binding; Potency, µM (top dose mostly 58.2 µM), most hits filed as inhibitors; 360,000 compounds, 0.2% hits; AID 720542; note: nearly all actives have a fitted effect of over 45% in size
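AMA1 (3D7) with his tag at 25 nM final met compounds first, then biotinylated RON2 peptide at 25 nM; detection used donor plus acceptor beads, 10 µg/mL apiece, read by AlphaScreen after 30 min at room temperature.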
SARS PLpro yeast – inhibitors of SARS-CoV papain-like protease in yeast. S. cerevisiae expressing SARS-CoV PLpro, growth rescue. Potency, µM (doses to about 32.9 µM), hits mostly activators. 330,000 compounds, 0.19% hits. AID 485353; calls by dose curve; note: nearly all actives have a fitted effect of over 55% in size
AmpC no deterg – blocks E. coli AmpC beta-lactamase in detergent-free assay | AID 485341 | 330,000 compounds, 0.52% hits | Potency, µM (titrated, usually from 57.1 µM), hits mostly inhibitors | AmpC nitrocefin hydrolysis, absorbance 480 nm, 0.0001% Triton | P00811; note: nearly all actives have a fitted effect of over 20% in size
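20 mM phosphate pH 7.0 + 0.01% (detergent screen) or 0.0001% Triton X-100; 5.3 nM AmpC reagent; cpd preinc 15 min RT; nitrocefin (800 uM stock) to start; A480 q20 s × 4 min; Activity was normalised to no-enzyme and no-compound control wells.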
A number is an active result; [ ] = another dose, or the depositor's remark. Only a selection was taken, and hits are over-represented in it overall. Unless noted, calls come from the whole dose curve; as a rule, active = well fitted curve in the direction sought with a large enough effect; inconclusive = small, poorly fitted or top-dose-only effect, or another doubt; inactive = no such curve, though single readings can be large; an effect the other way counts as inactive or inconclusive.

For COc1ccc(CCNC(=O)C/C(C)=N/NC(=O)c2ccc(N)cc2)cc1OC the results were CHX counter 12.1, Shiga inhibitor inactive, AmpC detergent inactive, AMA1-RON2 inh inactive, SARS PLpro yeast inactive and AmpC no deterg inconclusive.
Cc1ccc(O)c(NC(=O)C2CCCN2C(=O)OCc2ccccc2)c1 (stereo not given) was read as CHX counter inactive, Shiga inhibitor inactive, AmpC detergent inactive, AMA1-RON2 inh inactive, SARS PLpro yeast inactive and AmpC no deterg inactive.
For COc1ccc2c(c1)c(=O)c(C(=O)c1ccc(F)cc1)cn2CC(=O)Nc1ccc(F)cc1 the results were CHX counter inactive, Shiga inhibitor inactive, AmpC detergent inconclusive, AMA1-RON2 inh inactive, SARS PLpro yeast inactive and AmpC no deterg inactive.
O=C(NCCc1c[nH]c2ccccc12)c1ccccc1 was read as CHX counter 38.8, Shiga inhibitor 93.6, AmpC detergent inactive, AMA1-RON2 inh inactive, SARS PLpro yeast inactive and AmpC no deterg inactive.
Screening COc1cc(NC(=O)COC(=O)c2ccc(C)c(S(=O)(=O)N3CCCCC3)c2)c(C)cc1[N+](=O)[O-] returned CHX counter 72, Shiga inhibitor 57, AmpC detergent inactive, AMA1-RON2 inh inactive, SARS PLpro yeast inactive and AmpC no deterg inactive.
`CSc1ccc(CNC(=O)CCn2c(=O)c3cccn3c3ccc(F)cc32)cc1` gave AmpC detergent inactive.
For CCN(CC)c1ccc2c(c1)C(=O)N(C)C2=O the results were CHX counter 33, Shiga inhibitor 72, AmpC detergent inactive, AMA1-RON2 inh inactive, SARS PLpro yeast inactive and AmpC no deterg inactive.
COc1ccc([C@@H]2[C@@H]3C(=O)N(C(C)(C)C)C(=O)[C@@H]3[C@]3(CC(C)C)C(=O)N(c4ccccc4)C(=O)N23)cc1 was read as CHX counter 16, Shiga inhibitor inactive, AmpC detergent inactive, AMA1-RON2 inh inactive, SARS PLpro yeast inactive and AmpC no deterg inactive.
For O=c1oc2c(CN3CCCCC3)c(O)ccc2cc1-c1nc2ccccc2[nH]1 the results were CHX counter 12, Shiga inhibitor inactive, AmpC detergent inactive, AMA1-RON2 inh inactive, SARS PLpro yeast inactive and AmpC no deterg inactive.
For O=c1cc(CN2CCCc3ccccc32)nc2sccn12 the results were CHX counter 23.9, Shiga inhibitor inactive, AmpC detergent inactive, AMA1-RON2 inh inactive, SARS PLpro yeast inactive and AmpC no deterg inactive.
`O=C(CC1C(=O)NC2CCCCC2N1C(=O)c1ccc(F)cc1)Nc1ccccc1` (stereo not given) gave CHX counter inactive, Shiga inhibitor inactive, AmpC detergent inactive, AMA1-RON2 inh inactive, SARS PLpro yeast inactive and AmpC no deterg inactive.
Screening COc1ccc(NC(=O)C(F)(F)F)cc1OC returned CHX counter inactive, Shiga inhibitor inactive, AmpC detergent inactive, AMA1-RON2 inh inactive, SARS PLpro yeast inactive and AmpC no deterg inactive.
For O=C(N/N=C/c1ccc2c(c1)OCCO2)c1ccncc1 the results were CHX counter inactive, Shiga inhibitor inactive, AmpC detergent inactive, AMA1-RON2 inh inactive, SARS PLpro yeast inactive and AmpC no deterg inactive.
For N#C/C(C(=O)Nc1ccc(Cl)cc1)=C(/S)Nc1ccccc1 the results were CHX counter inactive, Shiga inhibitor inactive, AmpC detergent 40µM, AMA1-RON2 inh inactive, SARS PLpro yeast inactive and AmpC no deterg inconclusive.
For CCOc1ccc(C(=O)Nc2ccc(C(=O)OCc3cc(=O)n4ccsc4n3)cc2)cc1 the results were AmpC detergent inactive.
`CC(C)(C)c1nnc2sc(SCC(=O)N3CCCc4ccccc43)nn2c1=O` gave CHX counter inactive, Shiga inhibitor inactive, AmpC detergent inactive, AMA1-RON2 inh inactive, SARS PLpro yeast inactive and AmpC no deterg inactive.
Screening CCCN(CC1CC1)C(=O)CCc1nnc(CCc2c[nH]c3ccccc23)o1 returned CHX counter inactive, Shiga inhibitor inactive, AmpC detergent inactive, AMA1-RON2 inh inactive, SARS PLpro yeast inactive and AmpC no deterg inactive.
Screening CNC(=S)NNC(=O)CCn1nc(C)c(Br)c1C returned CHX counter inactive, Shiga inhibitor inactive, AmpC detergent inactive and AMA1-RON2 inh inactive.
Screening O=C(N/N=C/C=C/c1ccc2c(c1)OCO2)c1ccc([N+](=O)[O-])cc1 returned CHX counter inactive, Shiga inhibitor inactive, AmpC detergent inconclusive, AMA1-RON2 inh inactive, SARS PLpro yeast inactive and AmpC no deterg inactive.
For N=C1C(c2nc3ccccc3s2)=C(O)CN1Cc1ccccc1 the results were CHX counter 30, Shiga inhibitor active, AmpC detergent inactive, AMA1-RON2 inh inactive, SARS PLpro yeast inactive and AmpC no deterg inactive.
COc1ccc(/C=N/NC(=O)c2ccoc2C)cc1OC was read as CHX counter 43, Shiga inhibitor 115, AmpC detergent inactive, AMA1-RON2 inh inactive, SARS PLpro yeast inactive and AmpC no deterg inactive.
For S=C(Nc1cccc(Cl)c1)NC1CCCCC1 the results were CHX counter inactive, Shiga inhibitor inactive, AmpC detergent inactive, AMA1-RON2 inh inactive, SARS PLpro yeast inconclusive and AmpC no deterg inactive.
Screening O=C(Nc1ccc2c(c1)OCO2)Nc1ccc2c(c1)OCO2 returned CHX counter 29.4, Shiga inhibitor 75.3, AmpC detergent inactive, AMA1-RON2 inh inactive, SARS PLpro yeast inactive and AmpC no deterg inactive.
`Cn1c(CNC(=O)c2ccccc2F)nnc1SCCOc1ccccc1` gave CHX counter inactive, Shiga inhibitor inactive, AmpC detergent inactive, AMA1-RON2 inh inactive, SARS PLpro yeast inactive and AmpC no deterg inactive.
`Cc1cnn(-c2cc(N/N=C/c3ccccc3F)ncn2)c1` gave CHX counter inactive, Shiga inhibitor inactive, AmpC detergent inconclusive, AMA1-RON2 inh inactive, SARS PLpro yeast inactive and AmpC no deterg inactive.
Screening COc1cccc(-c2nnc(NC(=O)C(C)C)o2)c1 returned CHX counter inactive, Shiga inhibitor inactive, AmpC detergent inconclusive, AMA1-RON2 inh inactive, SARS PLpro yeast inactive and AmpC no deterg inconclusive.
Cc1cc(C)n2nc(C(=O)NCc3ccccc3)cc2n1 was read as CHX counter inactive, Shiga inhibitor inactive, AmpC detergent inactive, AMA1-RON2 inh inactive, SARS PLpro yeast inactive and AmpC no deterg inactive.
CC1(NS(=O)(=O)c2ccc(Cl)s2)CCS(=O)(=O)C1 (stereo not given) was read as AMA1-RON2 inh inactive, SARS PLpro yeast inactive and AmpC no deterg inactive.
O=C(N=Nc1c(O)[nH]c2ccccc12)c1ccc2c(c1)OCO2 was read as CHX counter 27, Shiga inhibitor inactive, AmpC detergent inactive, AMA1-RON2 inh inactive, SARS PLpro yeast inactive and AmpC no deterg inactive.
COc1cccc2sc(Nc3nc(-c4ccccn4)cs3)nc12 was read as CHX counter 75, Shiga inhibitor 105, AmpC detergent inactive, SARS PLpro yeast inactive and AmpC no deterg inactive.
For Cc1ccc2nc(NC(=O)C3CCN(c4ncnc5sc(C)c(C)c45)CC3)sc2c1 the results were CHX counter 18, Shiga inhibitor inactive, AmpC detergent inactive, AMA1-RON2 inh inactive, SARS PLpro yeast inactive and AmpC no deterg inactive.
`COc1ccccc1NC(=O)Cn1cnc2c(cnn2-c2ccccc2)c1=O` gave CHX counter inactive, Shiga inhibitor inactive, AmpC detergent inactive, AMA1-RON2 inh inactive, SARS PLpro yeast inactive and AmpC no deterg inactive.
For CSc1ccc(/C=N\Nc2nncn2N)cc1 the results were CHX counter 28, Shiga inhibitor 76, AmpC detergent inactive, AMA1-RON2 inh inactive, SARS PLpro yeast inactive and AmpC no deterg inactive.

Source: PubChem BioAssay
